This is an account of results in PubChem BioAssay (NCATS).

SMILES strings stand for the structures. Results filed as inconclusive are left out. A number with no mark means an inactive call. Active and inactive are the calls of the source. Calls come from the whole dose curve; as a rule, active = well fitted activation curve with a large enough effect; inconclusive = small, poorly fitted or top-dose-only effect; inactive = no such curve, though single readings can be large or run the other way.

Chain of D(1A) dopamine receptor (Homo sapiens) (P21728 whole entry, looked up): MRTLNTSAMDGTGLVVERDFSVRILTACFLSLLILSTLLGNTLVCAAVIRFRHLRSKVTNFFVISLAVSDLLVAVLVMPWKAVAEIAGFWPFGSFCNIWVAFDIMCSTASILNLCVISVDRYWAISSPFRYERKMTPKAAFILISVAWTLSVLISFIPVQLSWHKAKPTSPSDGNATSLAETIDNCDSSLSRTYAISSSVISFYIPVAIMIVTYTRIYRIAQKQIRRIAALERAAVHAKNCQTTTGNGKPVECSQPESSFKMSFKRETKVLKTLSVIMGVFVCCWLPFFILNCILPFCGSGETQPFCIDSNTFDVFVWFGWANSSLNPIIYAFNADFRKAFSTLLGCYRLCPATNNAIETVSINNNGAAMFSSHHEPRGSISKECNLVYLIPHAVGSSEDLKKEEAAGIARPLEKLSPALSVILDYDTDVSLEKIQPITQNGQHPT

This assay concerns the target D(1A) dopamine receptor (Homo sapiens) (UniProt P21728). The assay can be described thus: HTS Assay for Allosteric Agonists of the Human D1 Dopamine Receptor: Primary Screen for Potentiators (AID 488982). Note: 0% is about no effect. Particulars: HEK293 T-REx D1 inducible cells, calcium flux, kinetic fluorescence; series mostly up to 8.37 µM; activity, positive = potentiation: at the top concentration. An excerpt: Dopamine receptors (DARs) are involved in the etiology and/or therapy of a number of neuropsychiatric and endocrine disorders. For instance, all receptor-based antiparkinsonian drugs work via stimulating the […] DAR subtype whereas all FDA-approved antipsychotic agents are antagonists of this receptor. […] There are three different types of allosteric modulators that we are seeking, two of which will stimulate or augment receptor signaling, allosteric agonists and potentiators, while the third, allosteric antagonists, will attenuate receptor signaling. The present primary screening assay measures compound agonism by tracking calcium flux in a […], inducible Hek293 Trex D1 cell line.
Freshly passaged cells are plated in 1536 well black, clear bottom plates at a density of 4000 cells/well in 3 ul of complete media containing 1x tetracycline inducer. After an overnight incubation at 30 C in 5% CO2, cells are loaded with 2 ul of the no wash Calcium Assay Kit (ABD Bioquest) and incubated at room temperature for 30 to 90 minutes. A 10 cycle (1 second/cycle) baseline measurement is taken and then the FDSS online 1536 pintool delivers 23 nl of compound library (as well as dopamine controls) to the plate. The plate is measured for kinetically at 1 cycle/sec for 180 seconds and is considered to be the agonist portion of the assay (eg, compounds which activate a positive calcium response during this portion are flagged as potential agonists). Following the 180 second read, 1 ul of an EC20 of dopamine is delivered by an onboard pipette head. Measurements are taken kinetically for an additional 180 seconds.
As for `CC(=O)OCC(=O)[C@@]1(O)CC[C@H]2[C@@H]3CCC4=CC(=O)CC[C@]4(C)[C@H]3C(=O)C[C@@]21C`, the “activity, positive = potentiation” value is 25.3%.
Turning to `C#CCN(C)Cc1ccccc1`, the “activity, positive = potentiation” value is 27.1%.
With `Cc1cc(N)c2ccccc2[n+]1CCCCCCCCCC[n+]1c(C)cc(N)c2ccccc21`, the “activity, positive = potentiation” value was -38.2%.
In the case of `NC1CCN(c2cccc(Cl)n2)CC1`, the “activity, positive = potentiation” value is -10.1%.
The same measure, in the same setting: the value for `O=C1N=C(O)CN1/N=C/c1ccc(-c2ccc([N+](=O)[O-])cc2)o1` was -7.98%; that for `Nc1cc(=O)[nH]c(N)n1` was -14.4%; that for `CC1=C(CC(=O)O)c2cc(F)ccc2/C1=C\c1ccc(S(C)(=O)=O)cc1` was 16.2%.
Same read-out and setting: the value for `CC1=C(CC(=O)O)c2cc(F)ccc2/C1=C\c1ccc(S(C)=O)cc1` (stereo not given) was 4.69%; that for `C=Cc1c(C)c2cc3[nH]c(cc4nc(cc5nc(cc1[nH]2)C(C)=C5CCC(=O)O)C(CCC(=O)O)=C4C)c(C)c3C=C` was 0.957%; that for `CC[C@H]1CN2CCc3cc(OC)c(OC)cc3[C@@H]2C[C@@H]1C[C@H]1NCCc2cc(OC)c(OC)cc21` was -11.7%.
The same measure, in the same setting: the value for `COc1ccc(Cl)cc1C(=O)NCCc1ccc(S(=O)(=O)NC(=O)NC2CCCCC2)cc1` was -10%; that for `CC1=C(/C=C/C(C)=C/C=C/C(C)=C/C(=O)O)C(C)(C)CCC1` was 21%; that for `CC(C(O)c1ccc(O)cc1)N1CCC(Cc2ccccc2)CC1` (stereo not given) was -92.3%.
With `CC(C)C(=O)c1c(C(C)C)nn2ccccc12`, the “activity, positive = potentiation” value is 7.98%.
As to `CNCCCC1c2ccccc2C=Cc2ccccc21`, the “activity, positive = potentiation” value was -74.3%.
In the case of `C[C@]12CC[C@@H]3c4ccc(O)cc4CC[C@H]3[C@@H]1CCC2=O`, the “activity, positive = potentiation” value is 13.4%.
The same measure, in the same setting: the value for `CN(C)CC[C@@H](c1ccc(Cl)cc1)c1ccccn1` was -11%.
The same measure, in the same setting: as for `CCN(CC)C(C)CN1c2ccccc2Sc2ccccc21` (stereo not given), the figure is -31.1%; as for `CCCn1cnc2c1c(=O)n(CCCCC(C)=O)c(=O)n2C`, 21.4%; as for `CC(C)(C(=O)O)c1ccc(C(O)CCCN2CCC(C(O)(c3ccccc3)c3ccccc3)CC2)cc1` (stereo not given), 18.2%.
On to `OCc1cc(C(O)CNCCCCCCOCCCCc2ccccc2)ccc1O` (stereo not given), for which the “activity, positive = potentiation” value was -21.4%.
Same read-out and setting: as for `CN(C)CCOC(C)(c1ccccc1)c1ccccn1` (stereo not given), the figure is 4.12%.
Same read-out and setting: as for `CNCC(O)c1ccc(O)c(O)c1` (stereo not given), the figure is -85%; as for `CN1CCN(C2Cc3ccccc3Sc3ccc(Cl)cc32)CC1` (stereo not given), -94.5%.
Same read-out and setting: the value for `CCN(CC)CCOC(=O)C1(C2CCCCC2)CCCCC1` was 5.19%; that for `CCN(CC)CCCC(C)Nc1c2ccc(Cl)cc2nc2ccc(OC)cc12` (stereo not given) was -2.61%.
With `CNC(=O)Oc1ccc2c(c1)[C@]1(C)CCN(C)[C@@H]1N2C`, the “activity, positive = potentiation” value is 16.5%.
`COCCOC(=O)C1=C(C)NC(C)=C(C(=O)OC/C=C/c2ccccc2)C1c1cccc([N+](=O)[O-])c1` (stereo not given): the “activity, positive = potentiation” value is -36.2%.
As to `CC(C)(C)c1onc(OCP(=O)(O)O)c1CC(N)C(=O)O` (stereo not given), the outcome was inactive.
In the case of `CC(CN1c2ccccc2Sc2ccccc21)N(C)C` (stereo not given), the “activity, positive = potentiation” value is -87.6%.
On the same count and under the same terms, as for `CNCCC(Oc1ccc(C(F)(F)F)cc1)c1ccccc1` (stereo not given), the figure is -26.2%; as for `OCCN1CCN(CCCN2c3ccccc3Sc3ccc(Cl)cc32)CC1`, -127%; as for `CC(CN(C)C)CN1c2ccccc2CCc2ccccc21` (stereo not given), -74.3%.
The same measure, in the same setting: the value for `CCCCCCCCCCCCCCCC(=O)NCCO` was -12.4%; that for `Nc1ncnc2c1ncn2[C@@H]1O[C@H](CO)[C@@H](O)[C@H]1O` was 46.1%.
Still for that read-out and setting: the value for `C[C@](N)(Cc1ccc(O)cc1)C(=O)O` was 12.3%; that for `NC(=O)c1ncn([C@@H]2O[C@H](CO)[C@@H](O)[C@H]2O)n1` was 5.08%; that for `CSc1ccc2c(c1)C(N1CCN(C)CC1)Cc1ccccc1S2` (stereo not given) was -107%.
On to `N=c1c[n+](N2CCOCC2)[n-]o1`, for which the “activity, positive = potentiation” value was 18.3%.
The same measure, in the same setting: as for `CCN(CC)CCNC(=O)c1cc(Cl)c(N)cc1OC`, the figure is -71.1%.
